Source: PubChem BioAssay (The Scripps Research Institute Molecular Screening Center)
Sampled rows, rich in hits. Any-hit rate of the full collection: about 1.1%.
PKA-R1A activ: activators of PKA-R1A holoenzyme, primary screen, biochemical, fluorescence polarization, Cy5-IP20, bovine R1A, mouse PKAc; PKA-R1A dissociation; scaled: DMSO 0%, 113 µM cGMP 100%; activation, % at 11.4 µM; hit rate 0.083% among 340,000;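 active = percent activation above the mean of all tested compounds plus 3 SD, cut at about 19% in these data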;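 also: higher means more PKAc released from R1A so a rise in polarization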
PKA-R2B act: activators of PKA-R2B holoenzyme, primary screen, biochemical, fluorescence polarization, Cy5-IP20, human; cAMP-dependent protein kinase catalytic subunit beta (Homo sapiens) + cAMP-dependent …; PKA-R2B holoenzyme dissociation; R2B truncated from residue 108, S112A mutant; 0% DMSO only, 100% 113 µM cGMP; activation, % at 11.4 µM; hit rate 0.079% among 340,000;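 active = activation above a cutoff set at the mean over all compounds plus 3 SD, cut at about 18% in these data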;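 also: higher means more holoenzyme dissociation and a rise in polarization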
Target sequence (P31323 whole entry, looked up, other chains not shown, the tested form may be a part): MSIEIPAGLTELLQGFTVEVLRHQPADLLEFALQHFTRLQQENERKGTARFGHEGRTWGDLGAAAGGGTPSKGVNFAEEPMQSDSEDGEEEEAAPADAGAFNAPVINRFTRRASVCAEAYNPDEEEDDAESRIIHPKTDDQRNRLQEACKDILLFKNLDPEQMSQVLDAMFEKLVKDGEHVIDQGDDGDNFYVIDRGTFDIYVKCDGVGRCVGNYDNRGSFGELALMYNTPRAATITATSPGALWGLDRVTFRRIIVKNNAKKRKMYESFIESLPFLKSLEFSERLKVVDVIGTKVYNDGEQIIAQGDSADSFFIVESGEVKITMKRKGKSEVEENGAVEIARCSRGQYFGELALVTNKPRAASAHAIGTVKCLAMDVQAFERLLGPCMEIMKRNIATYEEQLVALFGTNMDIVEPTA
MsrA inh: bovine MsrA enzyme inhibitors, primary screen, biochemical, absorbance, HTS; purified bovine MsrA, absorbance read-out; inhibition, % at 15.5 µM; hit rate 0.75% among 360,000
bovine MsrA act: bovine MsrA enzyme activators, primary screen, biochemical, absorbance, HTS; Methionine sulfoxide reductase A (Bos taurus); purified bovine MsrA, absorbance read-out; activation, % at 10.6 µM; hit rate 0.3% among 360,000; in the data active = activation above about 7.5%
MsrA inh confirm: bovine MsrA inhibitors, retest, confirmation, biochemical, absorbance, HTS. shares compounds with MsrA inh. inhibition, % at 15.5 µM. AID 651822, 2012. purified bovine MsrA, absorbance read-out. hit rate 41% among 2,300;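 also: coupled to thioredoxin reductase with NADPH and selenocystamine and DMSO as substrate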
Each line names hits and unclear results; the compound was inactive in the other large screens (follow-up assays come after a bar, where shown). Rule as the data show it, unless noted: active = inhibition above about 4.5%; inactive = the rest.

CCc1c(C)c2cc(Cl)c(O)c(CN(C)C)c2oc1=O	none
CCC(C)/C(C)=N/Nc1ccc(S(N)(=O)=O)cc1[N+](=O)[O-] (stereo unspecified)	MsrA inh 7.7 | MsrA inh confirm inactive
COc1ccc(/C=C/C(=O)NC(=S)Nc2ccc(S(=O)(=O)Nc3cc(OC)ncn3)cc2)cc1	none (no result: PKA-R1A activ, PKA-R2B act)
COc1ccc(/C=N/Nc2nonc2N)cc1OC	none
COCC(=O)N(C)[C@H]1C[C@H]2c3[nH]c4c(-c5ccccc5)cccc4c3CCN2C(=O)[C@H]1[C@H](C)O	none (no result: PKA-R1A activ, PKA-R2B act, bovine MsrA act)
COc1ccccc1CCn1cnc(-c2ccccc2OC)c1CC(C)C	none (no result: PKA-R1A activ, PKA-R2B act, bovine MsrA act)
CC1(C)CC(N2CCCC2)=CC(=[N+]2CCCCCC2)C1	MsrA inh 6.7 | MsrA inh confirm 4.9
N#CC1=C(N)Oc2ccc3ccccc3c2C1c1cccnc1 (stereo unspecified)	MsrA inh 6.6 | MsrA inh confirm inactive
COCc1cc(N2CCNC[C@@H]2C)ccc1N1C[C@@H](C)O[C@@H](C)C1	none (no result: PKA-R1A activ, PKA-R2B act, bovine MsrA act)
Cc1[nH]n(-c2ccc([N+](=O)[O-])cc2)c(=O)c1C=NCC1CCCO1 (stereo unspecified)	MsrA inh 6.8 (no result: PKA-R1A activ, PKA-R2B act) | MsrA inh confirm 5.3
CCOc1ccccc1NC=C1C(=O)OC(C)(C)OC1=O	none
CNC(=S)N/N=C/c1ccc(-c2cccc(C(=O)O)c2)o1	MsrA inh 4.9 | MsrA inh confirm 6.2
Brc1cccc(/C=N/Nc2nn[nH]n2)c1	none
CC(=O)OCC(=O)NCC1CCN(C(=O)C(=O)c2cc3ccccc3o2)CC1	none (no result: PKA-R1A activ, PKA-R2B act, bovine MsrA act)
CSc1ccc(/C=C/C(=O)NC(=O)c2ccccc2O)cc1	MsrA inh 6.0 | MsrA inh confirm 4.7
CCOC(=O)/C(C#N)=C/Nc1ccccc1OC	MsrA inh 12 | MsrA inh confirm 12
O=C(O)c1ccc(N/N=C/c2ccc(F)c(F)c2)cc1	MsrA inh 7.9 | MsrA inh confirm 5.9
COc1ccc(C(=O)N/C(=C\c2cn(C)c3ccccc23)C(=O)NCCCN2CCOCC2)cc1OC	MsrA inh 5.7 | MsrA inh confirm inactive
O=C1NC(=Nc2ccc(O)cc2)S/C1=C/c1ccco1	MsrA inh 4.7 | MsrA inh confirm 4.7
CC(=O)Nc1ccc(/C=C/C(=O)c2ccc3c(c2)OCCO3)cc1	none
O=C(NCc1ccco1)c1ccc(=O)oc1	MsrA inh 7.9 | MsrA inh confirm 6.2
COC1C(CO)OC(n2c3c(Cl)cccc3c3c4c(c5c6cccc(Cl)c6[nH]c5c32)C(=O)NC4=O)C(O)C1O (stereo unspecified)	none
COC(=O)/C=C1\OCc2cc(OC)c(OC)cc21	none (no result: PKA-R1A activ, PKA-R2B act, bovine MsrA act)
CN(CCO)S(=O)(=O)c1ccc2c(c1)C(=NNC(N)=O)c1cc(S(=O)(=O)N(C)CCO)ccc1-2	MsrA inh 4.8 | MsrA inh confirm inactive
CCCCc1n[nH]c2c1/C(=N/OCC)CC(C)(C)C2	MsrA inh 19 (no result: PKA-R1A activ, PKA-R2B act) | MsrA inh confirm 13
CCC[C@H]1CN(c2ccccc2)C(=O)[C@@H]1CC(=O)Nc1ccc(Br)cc1	none
Cc1cc(-c2nc3ncccc3o2)ccc1N	MsrA inh 6.5 | MsrA inh confirm 6.6
CCOC(=O)/C(C#N)=C/Nc1ccsc1C(C)=O	MsrA inh 14 | MsrA inh confirm 7.2
C=CCN=C1NC(c2ccccc2C(F)(F)F)C(C(=O)OC)=C(C)N1Cc1ccccc1C(F)(F)F (stereo unspecified)	none (no result: PKA-R1A activ, PKA-R2B act, bovine MsrA act)
COC(=O)c1sc(S(=O)(=O)NCCCN(C)C)c(C(=O)OC)c1C	none
S=c1nccc(-c2ccc3c(c2)CCO3)[nH]1	MsrA inh 5.6 | MsrA inh confirm inactive
COc1ccc(/C=C/c2cc(-c3ccc(C)cc3)o[n+]2C)cc1	MsrA inh 5.0 | MsrA inh confirm inactive
O=C(COC(=O)CCCN1C(=O)c2cccc3cccc(c23)C1=O)Nc1ccc(Cl)cc1	MsrA inh 4.8 | MsrA inh confirm inactive
N#CC1=C(N)Oc2ccc3ccc(O)cc3c2C1c1cccnc1 (stereo unspecified)	MsrA inh 6.7 | MsrA inh confirm 6.6
CCNC(=O)N(C)[C@H]1C[C@H]2c3[nH]c4c(-c5ccc6c(c5)OCO6)cccc4c3CCN2C(=O)[C@H]1[C@H](C)O	none (no result: PKA-R1A activ, PKA-R2B act, bovine MsrA act)
CCC1SC2=NC(C)=C(C(=O)OCCOC)C(c3ccc(C(=O)OC)cc3)N2C1=O (stereo unspecified)	MsrA inh 4.9 | MsrA inh confirm inactive
O=C(NC(=S)Nc1ccccc1Cl)C1CC1	MsrA inh 7.0 | MsrA inh confirm inactive
CCOC(=O)c1cc2ccc(OC(=O)c3ccco3)cc2oc1=O	none
Cc1nc(/N=C\c2ccc(N(C)C)cc2)sc1C	MsrA inh 5.8 | MsrA inh confirm inactive
N#CC1=C(N)Oc2cc(O)ccc2C1c1cccnc1 (stereo unspecified)	none
N#C/C(=C\N1CCN(Cc2ccc3c(c2)OCO3)CC1)c1nc2ccccc2s1	none
NC(=O)c1ccc(NC(=O)COC(=O)CCCN2C(=O)c3cccc4cccc(c34)C2=O)cc1	none
COC(=O)c1sc(S(=O)(=O)Nc2ccc(C)c(C)c2)c(C(=O)OC)c1C	MsrA inh 6.1 | MsrA inh confirm 5.7
O=C(N/N=C/c1cccc([N+](=O)[O-])c1)c1cccs1	none
Cc1nn(-c2ccccc2)c(N2CCCC2)c1/C=N/NC(=O)c1cc(-c2cccnc2)nc2ccccc12	MsrA inh 4.7 | MsrA inh confirm inactive
O=C(c1cnc2sccn2c1=O)N1CCc2ccccc2C1	MsrA inh 4.8 | MsrA inh confirm inactive
CCNc1ccc(S(N)(=O)=O)cc1[N+](=O)[O-]	none
CCCCOc1ccc(-c2csc(N)n2)cc1[N+](=O)[O-]	MsrA inh 9.4 | MsrA inh confirm inactive
O=C(N/N=C/c1ccc(O)c([N+](=O)[O-])c1)c1ccncc1	MsrA inh 5.6 | MsrA inh confirm 4.9
CC1(C)CC(NC(=O)c2ccc(F)cc2)CC(C)(C)N1	none
Cc1cccc(C)c1NC(=O)C1c2ccccc2OCC(=O)N1CCc1c[nH]c2ccccc12 (stereo unspecified)	none (no result: PKA-R1A activ, PKA-R2B act)
CN(C)S(=O)(=O)n1cc(/C=C(\NC(=O)c2ccccc2F)C(=O)NCCN2CCOCC2)c2ccccc21	none
COc1ccc(/C=N/NC(=O)c2cc(-c3ccccc3)nc3ccccc23)c(C(=O)O)c1OC	MsrA inh 4.7 | MsrA inh confirm inactive
CCSc1nc(N2CCOCC2)c2c(c1C#N)CCCC2	MsrA inh 13 | MsrA inh confirm 13
CCNC(=S)N/N=C(\C)c1cc2ccccc2o1	MsrA inh 5.6 | MsrA inh confirm 6.3
